# Measured values as given in PubChem BioAssay.
# Molecular target: Streptavidin (Streptomyces avidinii) (UniProt P22629)
# Assay: compounds binding control protein streptavidin – biophysical, small-molecule microarray, 635/667 nm fluorescence, artefact control for SMM compound annotation, primary screen (AID 1147);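 also: signal reflects streptavidin binding to arrayed compounds as a control protein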
# Conditions: higher = more signal
# Streptavidin (Streptomyces avidinii), sequence (P22629 whole entry, looked up): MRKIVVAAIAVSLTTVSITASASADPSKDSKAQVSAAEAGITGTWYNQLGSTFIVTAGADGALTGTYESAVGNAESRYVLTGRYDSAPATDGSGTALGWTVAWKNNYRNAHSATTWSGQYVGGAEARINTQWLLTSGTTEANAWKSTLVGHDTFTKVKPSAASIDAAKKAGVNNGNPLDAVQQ
row,SMILES,composite z-score
1,CN(C)C(=O)[C@]1(Cc2ccccc2N=[N+]=[N-])N=C(c2ccc(OCCCO)cc2)O[C@@H]1c1ccccc1,1.4
2,CCCCCC1=C2CNC(CCC)(C(=O)OC)C=C2C(C)C1=O (centres undefined),0.441
3,COCCOC(=O)N1C(=O)[C@@]2(c3cc(C#CCCO)ccc31)[C@H](C(=O)N1CCc3cc(OC)c(OC)cc3C1)[C@H]1C(=O)O[C@H](c3ccccc3)[C@H](c3ccccc3)N1[C@@H]2c1ccc(O)cc1,0.25
4,O=C(NCc1ccccc1)[C@@]1(Cc2ccccc2)N=C(c2ccc(OCCCO)cc2)O[C@H]1c1ccccc1,1.15
5,CC(C)c1ccc(NN2C(C(O)c3cc(C(F)(F)F)cc(C(F)(F)F)c3)C=CC3C(=O)N(c4ccccc4)C(=O)C32)cc1 (centres undefined),0.759
6,CN1C(=O)[C@]2(Cc3ccccc3)N=C(c3ccc(OCCCO)cc3)O[C@@H]2c2ccccc21,0.0004
7,CC(C)(C)OC(=O)CC[C@]1(C(=O)NCC(O)CO)COC(c2ccc(OCCCO)cc2)=N1 (some centres undefined),0.873
8,CCOC(=O)C[C@H]1[C@H](OC(=O)c2cc3ccccc3oc2=O)[C@@H](NC(=O)Cc2ccc(OC)cc2)c2cc(OCCCO)ccc2N1C(=O)c1ccccc1,0.308
9,COc1ccc(CCNC(=O)[C@@]2(Sc3ccc(C)cc3)CC(=O)N(C3CCCCC3)[C@@H]2c2ccc(CO)cc2I)cc1,0.422
10,COc1ccc(C(=O)O[C@H]2CC[C@]3(C)C4=C(CCC3C2(C)C)[C@]2(C)CC[C@H]([C@H](C)CCCC(C)C)[C@@]2(C)CC4)cc1 (some centres undefined),0.25
11,CCOC(=O)C[C@H]1[C@H](OC(=O)Cc2ccc3c(c2)OCO3)[C@@H](NC(=O)c2ccc3ccccc3c2)c2cc(OCCCO)ccc2N1C(=O)c1ccccc1,0.397
12,CCN(CC)c1ccc(N2CC=CC34O[C@@H]5/C=C\CCCOC(=O)C5[C@H]3C(=O)N(CCO)[C@@H]4C2=O)cc1 (some centres undefined),-0.79
13,C=CCNC(=O)[C@@H]1[C@H]2C(=O)O[C@H](c3ccccc3)[C@H](c3ccccc3)N2[C@H](c2ccccc2OCCO)[C@@]12C(=O)N(C(=O)OCCOC)c1ccc(C#CCNC(N)=O)cc12,0.225
14,O=C1C[C@]2(c3ccc([N+](=O)[O-])cc3)C(=O)N(CCN3CCOCC3)c3cc(CO)ccc3[C@H]2N1C1CCCCC1,-0.834
15,CN1C(=O)C2C=CC(C(O)C3CC=CCC3)N(NC(=O)OC(C)(C)C)C2C1=O (centres undefined),1.15
16,COCCCNC(=O)C1N=C(c2ccc(OCCCO)cc2)N(c2ccccc2)O1 (centres undefined),0.51
17,C=C(COC)/C(=C/C[C@H](OC(=O)c1ccncc1)c1ccc(OCCO)cc1)c1cnc2ccccc2c1,1.73
18,C=CC[C@@]1(C(=O)N(C)C)N=C(c2ccc(OCCCO)cc2)O[C@@H]1c1ccccc1N=[N+]=[N-],1.28
19,C=CCOC(=O)[C@H]1[C@@H]2C(=O)O[C@@H](c3ccccc3)[C@@H](c3ccccc3)N2[C@@H](c2ccc(OCCOC(=O)[C@@H]3C[C@@H]4C(=O)N[C@@H](CCCC[N+](C)(C)C)C(=O)N4[C@@H]3c3ccc(O)cc3)cc2)[C@]12C(=O)Nc1ccccc12,-0.0862
20,O=C1NC(=O)C2C1C=CC(C(O)c1cccc3ccccc13)N2Nc1ccccn1 (centres undefined),0.278
21,COc1ccc(C(=O)Nc2cccc(CN3C(=O)[C@]4(O[C@H](CCO)[C@@H]([Si](C)(C)c5ccc(OC)cc5)[C@@H]4C)c4ccccc43)c2)cc1,0.388
22,COC(=O)c1c(CC[C@@H](CO)NC(=O)N2CCC[C@H]2Cn2cc(-c3ccccn3)nn2)oc(C(C)=O)c1C(=O)OC,-0.281
23,C=CCN1C(=O)[C@]2(O[C@H](CCO)[C@@H]([Si](C)(C)c3ccc(OC)cc3)[C@@H]2C)c2cc(N3C(=O)c4cccc5cccc3c45)ccc21,0.487
24,O=C(NCc1ccccc1)[C@@]1(CCS(=O)(=O)c2ccccc2)N=C(c2ccc(OCCCO)cc2)O[C@H]1c1ccccc1,1.8
25,CC(C)C(=C=CC[C@@H](O)c1ccccc1OCCO)CCO,0.666
26,O=C(NCC(F)(F)F)[C@@H]1c2ccccc2C(=O)N(C2CCCCC2)[C@H]1c1ccc(CO)cc1,0.0656
27,CN1C(=O)C2C=CC(C(O)c3cccs3)N(Nc3ccccc3)C2C1=O (centres undefined),0.389
28,COc1cc2c(cc1O)C(C1CC1)N(Cc1cc3c(cc1Br)OCO3)CC2 (centres undefined),-0.735
29,COCCOC(=O)N1C(=O)[C@@]2(c3cc(C#CCCO)ccc31)[C@H](c1ccc(OCCO)cc1)N1[C@H](c3ccccc3)[C@H](c3ccccc3)OC(=O)[C@H]1[C@@H]2C(=O)N1CCN(c2ncccn2)CC1,0.782
